# KB-V1 MDR tox: KB-V1 MDR subline cytotoxicity. KB-V1 MDR cells viability, CellTiter-Glo, 72 h. Potency, µM (titrated, usually from 46.1 µM), hits mostly cytotoxic. 3.4% of 400,000 active. AID 1347076; also: % is scaled to controls: 0 for no effect and ±100 for the full control effect; nearly all actives have a fitted effect of over 60% in size
#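 qHTS viability screen in drug-selected KB-V1 MDR cells: 72 h compound treatment at 37 degrees C, ATP luminescence end point.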
# SW480 rerep: induces DNA re-replication in SW480 colon adenocarcinoma cells. 1.8% of 340,000 active. AID 624297. SW480 DNA re-replication, Hoechst DNA content imaging, 48 h. Potency, µM (doses to about 46.1 µM), inactives show at the top dose re-replication activation, usual class: activators; also: % of control where 0% means no effect; nearly all actives have a fitted effect of over 55% in size
#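 Hoechst fluorescence of nuclei (405 nm excitation, 500-530 nm emission) measured by plate-scanning imager after 48 hr compound exposure at 37 C; re-replication scored as increased number of nuclei with elevated intensity.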
# HT1080NT lethal: kills 2HG-producing HT-1080-NT fibrosarcoma cells; AID 686970; 1.6% of 360,000 active; Potency, µM (titrated, usually from 46.1 µM), for inactives: at the top dose activity, negative = less viability, usual class: cytotoxic; HT-1080-NT fibrosarcoma viability, CellTiter-Glo ATP luminescence, 48 h;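 also: NT is the 2HG producing partner of a matched IDH1 knockdown line; 0% = DMSO-treated cells and -100% = media-only wells without cells; nearly all actives have a fitted effect of over 55% in size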
#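 HT-1080-NT fibrosarcoma cells (2HG-overproducing), 750 cells/well in RPMI with 5% FBS, dosed after 2 h and incubated 48 h at 37C. CellTiter-Glo luminescence normalized to DMSO and no-cell wells; concentration-response curves fitted and classed.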
# KB-3-1 tox: KB-3-1 parental cell cytotoxicity; KB-3-1 viability, CellTiter-Glo ATP luminescence, 72 h; 1.4% of 400,000 active; Potency, µM (doses to about 46.1 µM), actives largely listed as cytotoxic; also: % is scaled to controls: 0 for no effect and ±100 for the full control effect; nearly all actives have a fitted effect of over 60% in size
#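 KB-3-1 parental drug-naive adenocarcinoma cells in DMEM/10% FBS, incubated 72 h at 37 C with pin-transferred compounds across a concentration series. Viability by CellTiter-Glo luminescence; concentration-response curves fitted after normalization.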
# HT1080 IDH1KD tx: HT-1080 IDH1 knockdown cell toxicity (counter line) | 2% of 360,000 active | Potency, µM (doses to about 46.1 µM), inactives show top-dose activity, negative = toxicity, actives largely listed as cytotoxic | AID 686971 | HT-1080 IDH1 knockdown viability, ATP luminescence, 48 h;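 also: 0% = DMSO wells and -100% = cell-free medium wells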
#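 After a 2 h attachment period, IDH1KD HT-1080 cells took pin-transferred compound for 48 h at 37 °C; ATP-based luminescence after 10 min room-temperature reagent incubation reported viability.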
# MCF10A rereplic: induces DNA re-replication in MCF 10a normal breast cells; MCF 10A DNA re-replication, Hoechst nuclear intensity, 48 h; AID 624296; 2.9% of 350,000 active; Potency, µM (titrated, usually from 46.1 µM), for the others: at the highest dose activity, positive = re-replication, actives largely listed as activators; also: % of control where 0% means no effect; nearly all actives have a fitted effect of over 50% in size
# The depositor's hits bear a star; i = inactive; ? = inconclusive; . = not tested or not shown. Rows were chosen to be rich in hits. Some 8% of all compounds tested hit in one or more screens of this group. Calls follow the shape of the dose curve; as a rule, active = well fitted curve in the direction sought with a large enough effect; inconclusive = small, poorly fitted or top-dose-only effect, or another doubt; inactive = no such curve, though single readings can be large; an effect the other way counts as inactive or inconclusive. Potency is read from the fitted curve at half-maximal effect.
SMILES,KB-V1 MDR tox,SW480 rerep,HT1080NT lethal,KB-3-1 tox,HT1080 IDH1KD tx,MCF10A rereplic
CCN(c1ccccc1)c1nnc(NC(=O)Nc2cccc(Br)c2)s1,i,.,.,i,.,.
CC(C)CC1C(=O)N(Cc2cn(CCC3OCCCO3)nn2)CCS(=O)(=O)N1Cc1ccc(-c2ccccc2)cc1 (stereo not given),i,.,1%,i,-1%,.
O=C(CC1(O)C(=O)N(CCc2ccccc2)c2ccc(Br)cc21)c1ccc(F)cc1 (stereo not given),i,.,.,?,.,.
COc1cccc(NC(=O)CSc2nc3c(sc4ccccc43)c(=O)n2CCCN2CCCC2)c1,i,?,-12%,i,-9%,18µM*
Nc1nnc(CCCCCc2nnc(N)s2)s1,i,1.5µM*,-2%,i,-4%,11%
CC(C)CN(C(=O)CSc1nnc(-c2cccs2)n1N)c1c(N)n(Cc2ccccc2)c(=O)[nH]c1=O,i,3%,5%,i,0%,-1%
COc1cccc(CNC(=O)CN(c2ccc(C(C)C)cc2)S(=O)(=O)c2c(C)n[nH]c2C)c1,i,.,.,i,.,.
CCN(c1cccc(C)c1)S(=O)(=O)c1c(C)[nH]c(=O)[nH]c1=O,i,1%,5%,i,-8%,19%
O=Cc1ccccc1Oc1ccccc1,?,1%,0%,i,0%,-8%
CC(C)(Oc1ccc(Cl)cc1)C(=O)Nc1nnc2n1CCS2,i,.,.,i,.,.
COc1ccc(N(CC(=O)Nc2cccc(C)c2C)S(=O)(=O)c2c(C)n[nH]c2C)cc1,18µM*,-2%,-16%,i,4%,7%
CC(C)(C)[C@H]1CCC(=O)N(CCSc2ccc(Br)cc2)CC1,?,.,.,i,.,.
CCn1c(SC)nc2cc(S(=O)(=O)N3CCCCC3)ccc21,i,29%,-9%,21µM*,?,1%
COc1ccc(SCCN2CC[C@@H](C(C)(C)C)CCC2=O)cc1,?,-4%,0%,i,-4%,9.2µM*
CC(=O)C(C(c1ccccc1)c1c[nH]c2ccccc12)[N+](=O)[O-] (stereo not given),?,?,?,7.3µM*,23µM*,?
COc1ccc(C)cc1NC(=O)N1CCCn2nc(C)cc21,?,.,.,i,.,.
N#Cc1ccccc1Cn1cc(/C=C/[N+](=O)[O-])c2ccccc21,?,?,23µM*,?,23µM*,4.1µM*
Cc1ccc(Nc2cc(C)nn2-c2nc(C)cc(=O)[nH]2)cc1,?,?,?,1.4µM*,?,?
Cn1c(=O)c(/C=C/c2ccc(F)cc2)nc2ccccc21,?,12µM*,-6%,?,-15%,?
CCOc1ccc(C(=O)Cc2cc(OC)c(OC)cc2[N+](=O)[O-])cc1,i,5.8µM*,4%,i,-5%,4.6µM*
Cc1ccc(NC(=O)CSc2nc3ccc(NC(=O)c4cccc(Cl)c4)cc3s2)c(C)c1,i,.,.,i,.,.
CCOc1ccc(C(=O)Oc2c(Sc3ccccc3)c(C)nn2C(C)(C)C)cc1OCC,i,.,.,i,.,.
Brc1ccc2ncnc(Nc3ccc(N4CCOCC4)cc3)c2c1,2.9µM*,?,-25%,?,-27%,?
Cc1noc2nc(C(=O)O)nc(N3CCCCC3)c12,i,.,.,i,.,.
CC(C)c1ccc2oc(-c3cccc(NC(=O)c4ccc5c(c4)OCCO5)c3)nc2c1,i,.,.,i,.,.
SMILES,KB-V1 MDR tox,SW480 rerep,HT1080NT lethal,KB-3-1 tox,HT1080 IDH1KD tx,MCF10A rereplic
S=C(Nc1ccc2nsnc2c1)N1CCCCCC1,i,?,5%,i,7%,1%
CC(C)=CCOc1ccc(/C=C/C(=O)c2ccc(OCC=C(C)C)cc2OCC(=O)O)cc1,.,-3%,.,.,.,12µM*
CCOC(=O)c1ccccc1NC(=O)c1c2c(nc3ccccc13)C(=O)N(C1CCCCC1)C2,i,.,.,i,.,.
Cc1cccc(NC(=O)c2nc[nH]c2C(=O)NCCCCCNC(=O)OC(C)(C)C)c1,?,?,26µM*,?,?,-3%
Cc1ccc(CNC(=O)c2ccc3c(c2)c(C)c(C)n3Cc2ccc(Cl)cc2)o1,i,.,.,i,.,.
COCCNc1nc2c(c(=O)n(C)c(=O)n2C)n1Cc1c(F)cccc1Cl,i,.,.,?,.,.
Cc1nc(NC(=O)/C=C/c2ccccc2)sc1C(=O)Nc1ccccc1,i,?,?,i,?,21µM*
O=C(NC(c1cccnc1)C(F)(F)F)c1cc(COc2ccc3c(c2)CCCC3)on1 (stereo not given),?,?,-16%,21µM*,-23%,?
CCOC(=O)c1nn(-c2cccc(Cl)c2)c2nc(Nc3ccccc3)cc(=O)n12,i,-3%,19%,i,13%,?
O=C(NC(NC(=S)Nc1c(Cl)cc(Cl)cc1Cl)C(Cl)(Cl)Cl)OCc1ccccc1 (stereo not given),12µM*,?,?,?,?,13µM*
CCOC(=O)c1cc(S(=O)(=O)Nc2cc(F)ccc2C)[nH]n1,i,.,.,i,.,.
CCOC(=O)C1C(=O)NC(SC)=C(C#N)C1c1ccccc1F (stereo not given),15µM*,-6%,8%,i,1%,-2%
CC1CCCN(CC(=O)Nc2ccc(S(=O)(=O)N3CCCCCC3)cc2)C1 (stereo not given),?,-7%,22µM*,i,?,?

# Source: PubChem (National Center for Advancing Translational Sciences (NCATS))
